Compounds without any hit were thinned out: in the full panel of roughly 79,000, 15% have a hit. The source made the active and inactive calls. Rule as the data show it: active = growth inhibition above about 70%; inactive = the rest.
Columns and labels:
[1] = NCI Yeast Anticancer Drug Screen. Data for the wt1 strain (AID 149);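 also: 0% = growth of vehicle-treated wt1 cultures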; settings: S. cerevisiae wt1 strain (SPY 50644) growth inhibition, active compounds read high
How it was run: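 Using yeast strain wt1, compound-induced growth inhibition was determined against vehicle-treated cultures.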

[2] = NCI Yeast Anticancer Drug Screen. Data for the rad50EPP+ strain (AID 151);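 also: 0% = growth of vehicle-treated control cultures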; settings: S. cerevisiae rad50 mutant strain, active compounds read high
How it was run: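 Exposing the rad50EPP+ strain to each compound, growth was compared with vehicle-only cultures to give inhibition.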

[3] = NCI Yeast Anticancer Drug Screen. Data for the mgt1 strain (AID 153); settings: S. cerevisiae mgt1 mutant growth inhibition, active compounds read high
How it was run: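 Genetically defined yeast (mgt1) treated with compound; inhibition of growth expressed against vehicle-treated controls.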

[4] = NCI Yeast Anticancer Drug Screen. Data for the rad50 strain (AID 155);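 also: 0% = growth of vehicle-only cultures of the same strain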; settings: S. cerevisiae rad50 strain growth inhibition, active compounds read high
How it was run: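 Relative growth inhibition (compound vs vehicle) was measured in yeast with a defined repair-gene alteration.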

[5] = NCI Yeast Anticancer Drug Screen. Data for the mec2-1 strain (AID 157); settings: S. cerevisiae mec2-1 strain, active compounds read high
How it was run: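 Readout is yeast growth inhibition, normalised to vehicle-treated controls, in the mec2-1 strain exposed to compound.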

[6] = NCI Yeast Anticancer Drug Screen. Data for the rad14 strain (AID 159);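 also: 0% = growth of vehicle-treated control cultures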; settings: S. cerevisiae rad14 strain growth inhibition, active compounds read high
How it was run: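 Screen for anticancer potential: a yeast strain altered in DNA damage repair is grown with compound, and reduced growth is quantified against vehicle controls.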

[7] = NCI Yeast Anticancer Drug Screen. Data for the sgs1 mgt1 strain (AID 161);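 also: 0% = growth of cultures given vehicle only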; settings: S. cerevisiae sgs1 mgt1 strain, active compounds read high
How it was run: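 Compounds are added to genetically altered yeast, and growth is compared with cultures given vehicle alone to give percent inhibition.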

[8] = NCI Yeast Anticancer Drug Screen. Data for the CLN2oe strain (AID 163);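 also: 0% = growth of vehicle-only control cultures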; settings: S. cerevisiae CLN2oe strain, active compounds read high
How it was run: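 Values reflect how much compound exposure reduced yeast growth, referenced to vehicle-exposed cells. Assay organism is a strain with a defined genetic change affecting cell-cycle control.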

[9] = NCI Yeast Anticancer Drug Screen. Data for the cln2 rad14 strain (AID 165);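 also: 0% = growth equal to vehicle treated cultures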; settings: S. cerevisiae cln2 rad14 strain, active compounds read high
How it was run: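 Relative to vehicle controls, growth inhibition of compound-treated cln2 rad14 yeast was recorded.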

[10] = NCI Yeast Anticancer Drug Screen. Data for the bub3 strain (AID 167); settings: S. cerevisiae bub3 mutant strain, active compounds read high
How it was run: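 Screening used yeast with an engineered genetic alteration affecting cell cycle control. Compound-exposed cultures were compared with vehicle cultures, and reduced growth was taken as inhibition.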

[11] = NCI Yeast Anticancer Drug Screen. Data for the wt2 strain (AID 169);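 also: 0% = growth of vehicle-treated yeast cultures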; settings: S. cerevisiae wt2 strain growth inhibition, active compounds read high
How it was run: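 Values express reduction in yeast growth under compound treatment, referenced to vehicle-treated cells.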

[12] = NCI Yeast Anticancer Drug Screen. Data for the mlh1 strain (AID 171);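 also: 0% = growth of vehicle-treated control cultures of the same strain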; settings: S. cerevisiae mlh1 strain growth inhibition, active compounds read high
How it was run: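 Steps: expose the defined-mutant yeast strain to compound; expose a parallel culture to vehicle; measure growth; express compound effect as inhibition relative to the vehicle culture.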

[13] = NCI Yeast Anticancer Drug Screen. Data for the sgs1 strain (AID 173);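 also: 0% = growth of vehicle-only control cultures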; settings: S. cerevisiae sgs1 mutant, active compounds read high
How it was run: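 Treat defined-mutant yeast with compound; measure growth; calculate inhibition relative to vehicle-treated cells.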

[14] = NCI Yeast Anticancer Drug Screen. Data for the mlh1 rad18 strain (AID 175); settings: S. cerevisiae mlh1 rad18 strain growth inhibition, active compounds read high
How it was run: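 Test agents were incubated with a yeast strain of defined genotype (DNA damage repair defect). Inhibition of growth was derived by comparison with vehicle-exposed cultures.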

[15] = NCI Yeast Anticancer Drug Screen. Data for the rad18 strain (AID 177); settings: S. cerevisiae rad18 mutant growth inhibition, active compounds read high
How it was run: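 A genetically defined yeast mutant impaired in DNA damage repair was treated with test compounds, then its growth was measured against cultures receiving vehicle alone.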

[16] = at 5.0 µM (retest, dose inferred, filed as 0.5)
[17] = at 50.0 µM (retest, dose inferred, filed as 5.0)

Measured: growth inhibition

Nc1c([N+](=O)[O-])cc2c3c(cccc13)CC2
active: [2]; at 33.0 µM 74% | [2]; at 100.0 µM 71% | [4]; at 11.0 µM 79% | [4]; at 33.0 µM 77% | [4]; [17] 81% | [4]; at 50.0 µM 87.2% | [4]; at 100.0 µM 83% | [14]; at 50.0 µM 77.9% | [15]; at 3.7 µM 71% | [15]; at 11.0 µM 86% | [15]; at 33.0 µM 83% | [15]; at 100.0 µM 86%
inactive: [1]; at 1.2 µM 6% | [1]; at 3.7 µM 12% | [1]; at 11.0 µM 24% | [1]; at 33.0 µM 25% | [1]; at 100.0 µM 24% | [2]; at 1.2 µM 10% | [2]; at 3.7 µM 32% | [2]; at 11.0 µM 63% | [3]; at 1.2 µM 5% | [3]; at 3.7 µM 18% | [3]; at 11.0 µM 31% | [3]; at 33.0 µM 22% | [3]; at 100.0 µM 39% | [4]; at 1.2 µM 28% | [4]; at 3.7 µM 67% | [4]; [16] 3% | [5]; at 1.2 µM 4% | [5]; at 3.7 µM 14% | [5]; [16] 2% | [5]; at 11.0 µM 13% | [5]; at 33.0 µM 25% | [5]; [17] 29% | [5]; at 50.0 µM 27.9% | [5]; at 100.0 µM 29% | [6]; at 1.2 µM 11% | [6]; at 3.7 µM 14% | [6]; at 11.0 µM 30% | [6]; at 33.0 µM 39% | [6]; at 100.0 µM 54% | [7]; [16] 16% | [7]; [17] 54% | [7]; at 50.0 µM 52.5% | [8]; at 1.2 µM 8% | [8]; at 3.7 µM 14% | [8]; at 11.0 µM 17% | [8]; at 33.0 µM 20% | [8]; at 100.0 µM 26% | [9]; [16] -16% | [9]; [17] 20% | [9]; at 50.0 µM 21.5% | [10]; at 1.2 µM -4% | [10]; at 3.7 µM 0% | [10]; [16] -20% | [10]; at 11.0 µM 14% | [10]; at 33.0 µM 10% | [10]; [17] 17% | [10]; at 50.0 µM 21.4% | [10]; at 100.0 µM 11% | [11]; at 1.2 µM 3% | [11]; at 3.7 µM 10% | [11]; at 11.0 µM 18% | [11]; at 33.0 µM 25% | [11]; at 100.0 µM 55% | [12]; at 1.2 µM 5% | [12]; at 3.7 µM 14% | [12]; at 11.0 µM 20% | [12]; at 33.0 µM 28% | [12]; at 100.0 µM 53% | [13]; at 1.2 µM 8% | [13]; at 3.7 µM 20% | [13]; at 11.0 µM 33% | [13]; at 33.0 µM 45% | [13]; at 100.0 µM 65% | [14]; [16] 12% | [14]; [17] 65% | [15]; at 1.2 µM 24%

Reference: PubChem BioAssay (NCI)
